Source: PubChem BioAssay
aSyn 5UTR act – Activators working through SNCA 5'UTR binding (MLPCN); alpha-synuclein 5'UTR reporter, activators screen; activity score, % (tested at 7.5 µM), hits read low; AID 1814; 300,000 compounds, 7.1% hits; in the data active = activity score below about -60%
* = called active by the depositor. Not all results are given here.

SMILES	aSyn 5UTR act
Cc1ccccc1C(=O)Nn1cnc2ccccc2c1=O	-78.9*
O=C(Nc1ccccc1OC(=O)c1ccc(Cl)cc1)c1ccc(Cl)cc1	-343.3*
Cc1ccc(C(=O)Sc2cccccc2=O)cc1	-108.9*
Cn1c(N)c(-c2nc3cccnc3n2C)sc1=S	-95.2*
Cc1nn(-c2ccccc2)c(C)c1/C=N/NC(=O)c1cccs1	-67.7*
Cc1ccc(C2=NNC(C(O)C(O)C(O)C(C)O)S2)cc1 (stereo unspecified)	-87.1*
Cc1ccc(NC(=O)CC2SCCNC2=O)cc1Cl (stereo unspecified)	-142.8*
CCn1c(C)c(C)c2cc(C(=O)Nc3cccc(Cl)c3)ccc21	-117.4*
O=C(Cc1ccccc1)n1nc(-c2ccco2)nc1SCc1ccccc1	-70.8*
Cc1ccc(CNC(=O)Nc2cccc(C)c2)cc1	-117.1*
COC(=O)c1ccc(C2N=C(c3cccs3)CC(c3ccccc3O)N2)cc1 (stereo unspecified)	-97.7*
Clc1ccc(OCCSc2ncccn2)cc1	-160.2*
CCC(C)c1ccc(NC(=S)NN2CCOCC2)cc1 (stereo unspecified)	-99.3*
COc1ccc(N=Cc2oc3ccc4ccccc4c3c2O)cc1	-223.2*
CC(C)Sc1nc(N)nc(-c2cccs2)c1C#N	-145.6*
COc1ccc(-c2nc(C#N)c(NCc3ccco3)o2)cc1	-182.2*
NC(=O)c1c(NC(=O)c2ccc(F)cc2)sc2c1CCC2	-184.4*
CCCN1CCC(=NNc2ccc(S(=O)(=O)N(CC)CC)cc2[N+](=O)[O-])CC1	78.9
COc1cc2c(cc1NC(=O)c1cccc(F)c1)CCCC2	-75.7*
COc1ccc(N2CCc3c(C)nc4c(OC)cccc4c32)cc1	89.1
CCOC(=O)c1ccc(NC(=O)N2CCc3ccccc32)cc1	-189.2*
COc1ccc(OCCCSc2ncccn2)cc1	-168.3*
N#Cc1c(C(F)(F)F)cc(-c2ccc(Cl)c(Cl)c2)nc1SCCN1CCOCC1	-64.4*
NS(=O)(=O)c1ccc(N/C=C\C(=O)c2ccc(F)cc2)cc1	-118.4*
COc1cc(-c2cc(=O)c3c(O)c(OC)c(OC)c(O)c3o2)ccc1O	87.3
SMILES	aSyn 5UTR act
CO/N=C/C(=N\Nc1ccc(OC)cc1)C(=O)c1ccc(OC)cc1	-71.0*
COc1ccc(/C(N)=N/OC(=O)c2cccc([N+](=O)[O-])c2C)cc1	-113.1*
CC(=O)Nc1nc2c(C)cc(NC(=O)C3CCCCC3)cc2s1	-96.3*
O=C(CN1CCCC1)Nc1ccc(NC(=O)Nc2ccccc2Cl)cc1	-126.4*
CC(=O)NC(c1ccc(C(C)C)cc1)c1ccc2cccnc2c1O (stereo unspecified)	66.9
O=C(NCC(=O)N1CCCCCC1)c1ccc(Cl)cc1	-65.4*
COC(=O)C1=C(NC(=O)c2ccc(C)c(C)c2)CCS1	-76.3*
COc1ccc(NC(=O)Nc2cc(C)ccc2F)cc1OC	-76.7*
O/N=C\c1ccc(-c2ccccc2)o1	-112.3*
COc1cccc(/C=N/NC(=O)c2[nH]nc3c2CCc2ccccc2-3)c1	-68.6*
O=C(Cc1ccc(Br)cc1)N1CCCCCC1	-176.3*
Cc1ccc(-n2ncc3c(NCc4ccccc4)ncnc32)cc1	-188.7*
CCCc1nn(C)c(C(=O)Nc2ccccc2)c1Cl	-98.1*
Cc1ccc(/C=C/C(=O)Nc2cc(C)on2)cc1	-226.9*
O=C(N/N=C\c1cccc(Cl)c1)c1n[nH]c2c1CCCC2	-151.8*
O=C(Nc1ccc2c(c1)Cc1ccccc1-2)c1ccncc1	-133.9*
Cc1ccc(-c2cc(C(=O)Nc3cc(C)ccc3O)no2)cc1	-183.4*
Nc1ccccc1-c1nc2ccccc2[nH]1	-162.9*
CCCC(=O)c1ccc(-c2ccccc2)cc1	-70.1*
CCCOc1ccc(CSc2nc3ccccc3[nH]2)cc1	-126.6*
CN(C(=O)COC(=O)c1nc(Cl)c(Cl)c(Cl)c1Cl)C1CCS(=O)(=O)C1 (stereo unspecified)	-210.3*
CN(C)CCNc1nc2sc3c(c2c(=O)n1CCc1ccccc1)CCCCC3	-87.1*
C/C(=N\Nc1nc(-c2ccc(C)cc2C)cs1)c1cc2ccccc2oc1=O	-72.2*
CN(C)/C=N/c1sc2c(c1C#N)CCCCC2	-124.0*
CC(=O)Nc1ccc2nc(NC(=O)COc3ccccc3)sc2c1	-64.4*
SMILES	aSyn 5UTR act
Cc1ccc(-n2nc3ccc(NC(=O)c4ccco4)cc3n2)cc1	-83.3*
CCCCCCCCCCOC(=O)Cn1c(COc2ccccc2OC)[n+](C)c2ccccc21	80.6
COc1cccc(-c2nc(=S)c3c(o2)CCCC3)c1	-117.8*
O=C(/C=C/c1ccc(Cl)cc1)NCc1ccco1	-87.2*
CCc1ccc2[nH]c(C(=O)Nc3ccc(Br)c(C)n3)cc2c1	-146.2*
Cn1c(=NC(=O)c2ccccc2[N+](=O)[O-])sc2cccc(F)c21	-110.2*
Cc1noc(C)c1C(=O)OCC(=O)c1cc(C)n(Cc2ccccc2Cl)c1C	-98.3*
COc1ccc2nc(NC(=O)CSc3nc4ccccc4o3)sc2c1	-153.0*
CC(=O)N1N=C(c2ccc(C)o2)CC1c1ccc(Br)cc1 (stereo unspecified)	-198.9*
O=C(Nc1ccc(C(=O)Oc2ccccc2)c(O)c1)c1ccco1	-118.7*
COC(=O)c1sc(NC(=O)/C=C/c2ccccc2Cl)nc1C	-86.9*
Cc1cccc(NC(=O)Nc2cccc(C)n2)n1	-95.4*
CCCCN1C(=O)/C(=C/C=C2/CC(C)(C)CN2C)SC1=S	-133.8*
Cc1nc2nc(-c3cccnc3)nn2c(C)c1Cl	-74.0*
CCOc1ccc(NC(=O)COc2ccccc2)c([N+](=O)[O-])c1	-217.6*
COc1ccc(-n2c(C)cc(C(=O)NC3CCCCC3)c2C)cc1	-156.4*
Cc1ccc(NC(=O)c2sc(Cl)nc2-c2ccccc2)cc1	-63.4*
CCC1CCCCN1S(=O)(=O)c1ccc2c(c1)CCN2C(C)=O (stereo unspecified)	57.0
COc1cc(/C=N\Nc2nc3ccccc3o2)cc(OC)c1OC	-186.4*
CN(C)S(=O)(=O)Oc1cccc(C(=O)Nc2ccc(Cl)c(Cl)c2)c1	-184.7*
CCCc1ccc2oc(C(=O)NCCCN3CCOCC3)c(C)c2c1	-95.9*
Cc1ccc2nc(SCC(=O)c3ccccc3)nc(=O)n2c1	-111.8*
CCOC(=O)c1c(-c2ccccc2)nc2cc(C)ccn12	-104.2*
CCc1ccc(Nc2n[n+](-c3ccccc3)c(-c3ccc(OCc4ccccc4)cc3)s2)cc1	-61.8*
CC(=O)N(C)c1ccc(NC(=O)Nc2ccc(C)cc2)cc1	-75.6*
SMILES	aSyn 5UTR act
O=C(Nc1nc(-c2cc3ccccc3o2)cs1)c1ccc(S(=O)(=O)N2CCCC2)cc1	-67.6*
O=C(O)c1ccc(N/N=C/c2ccc(-c3ccc(Cl)cc3Cl)o2)cc1	-62.3*
CC(/C=N/NC(=O)c1cccnc1)=C\c1ccco1	-102.9*
O=C1CCC2S/C(=C/Nc3ccc(C(F)(F)F)cc3)C(=O)N12 (stereo unspecified)	99.4
COc1ccc(C(=O)Nc2ccc(C(F)(F)F)n(C)c2=O)cc1	-151.3*
C/C(=N\N=c1/sc2ccccc2n1C)c1ccccn1	-122.3*
Cc1ccccc1-c1cc2nc(C)c(C)c(=O)n2[nH]1	-100.8*
CCn1cc(C(=O)O)c(=O)c2cnc(N3CCN(C(=S)Nc4ccccc4Cl)CC3)nc21	-112.0*
Cc1ccc2nc(NC(=O)CCCC(=O)O)sc2c1	102.2
Cc1ccc(-n2c(C)c(C)c3c(NCCCO)ncnc32)cc1	-164.9*
Cc1cc2oc(C(=O)Nc3nonc3C)c(C)c2cc1C	-174.6*
N#CCCCCn1ccc(NC(=O)c2ccc(Cl)cc2O)n1	-80.9*
O=C(Cc1ccccc1)Nc1ccc2c(c1)CCC2	-105.2*
Cc1ccc2c(Cl)c(C(=O)Nc3cccnc3)sc2c1	-72.8*
Cc1ccc(NC(=O)n2ncc3c(C)cccc32)c(C)c1	-108.1*
